From PubChem BioAssay AID1455 (National Center for Advancing Translational Sciences (NCATS), 2008)
Results filed as inconclusive are left out. The source made the active and inactive calls. Calls follow the shape of the dose curve; as a rule, active = well fitted inhibition curve with a large enough effect; inconclusive = small, poorly fitted or top-dose-only effect; inactive = no such curve, though single readings can be large or run the other way.

Target: Ubiquitin carboxyl-terminal hydrolase 2 (Homo sapiens) (UniProt O75604)
Sequence (O75604 whole entry, looked up): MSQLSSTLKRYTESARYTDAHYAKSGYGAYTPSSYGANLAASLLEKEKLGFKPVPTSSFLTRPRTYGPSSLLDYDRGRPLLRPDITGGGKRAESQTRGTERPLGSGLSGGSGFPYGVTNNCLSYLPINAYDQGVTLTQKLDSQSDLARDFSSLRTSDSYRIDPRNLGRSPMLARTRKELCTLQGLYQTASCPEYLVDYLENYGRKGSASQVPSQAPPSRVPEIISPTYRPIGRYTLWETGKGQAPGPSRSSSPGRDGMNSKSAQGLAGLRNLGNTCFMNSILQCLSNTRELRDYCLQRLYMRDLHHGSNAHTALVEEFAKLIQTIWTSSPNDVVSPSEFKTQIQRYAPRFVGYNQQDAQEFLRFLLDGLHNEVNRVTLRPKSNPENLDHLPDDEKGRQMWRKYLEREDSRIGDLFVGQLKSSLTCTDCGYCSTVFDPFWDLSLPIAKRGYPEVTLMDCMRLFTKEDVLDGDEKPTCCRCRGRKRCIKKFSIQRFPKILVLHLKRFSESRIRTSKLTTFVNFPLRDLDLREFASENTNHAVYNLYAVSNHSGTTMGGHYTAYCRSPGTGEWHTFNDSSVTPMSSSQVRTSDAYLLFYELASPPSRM
Test: Confirmation Concentration-response Assay for Inhibitors of Ubiquitin-specific Protease USP2a
Details: USP2 core, Ub-PLA2 coupled fluorescence, NBD C6-HPC
Source text: NIH Molecular Libraries Screening Centers Network [MLSCN] NIH Chemical Genomics Center [NCGC] MLSCN Grant: XO1-MH079852-01 PI Name: Nicholson, Ben. Progenra Inc, Malvern, PA NCGC Assay Overview: Homeostasis of cellular proteins is maintained through a combination of synthesis and degradation. The pathway that accounts for the majority of protein degradation is the ubiquitin-proteasomal pathway. Ubiquitin (Ub) is highly conserved in all cells and the generation of a multi-Ub chain typically targets proteins for degradation by the proteasome. However, ubiquitination is highly reversible and dynamic. […] Thus, this coupled assay gives a fluorescent read-out, which is generated through the cleavage of the PLA2 reporter enzyme. […]
NCGC Assay Protocol Summary: The assay buffer, prepared fresh at the day of the assay, contains 20mM Tris-HCl pH 8.0, 2mM CaCl2, 2mM beta-Mercaptoethanol, 0.1% DMSO. […] Plates were read immediately (0 Hour) on an Envision (Perkin Elmer) plate reader using the following wavelengths Ex 460nm /Em 535nm. Then, the assay plates were incubated for 2.5 hours and read again on the Envision using the same settings Data were normalized to the to AC100 inhibition (NEM). Concentration-response curves were fitted to the normalized data and the concentration-response curves were then classified based on curve quality (r2), response magnitude and degree of measured activity. […]

Cc1ccc2scc(N3CCN(C)CC3)c(=O)c2c1
Potency: 12.6 µM (active)
